# Assay outcomes deposited in PubChem BioAssay by National Center for Advancing Translational Sciences (NCATS).
# Only some compounds are listed: those with a hit (about 4.2% of all), similar ones and a draw of the others.
# Sfp PPTase inh: blocks B. subtilis Sfp PPTase activity | Q9F4F7 | Biochemical Sfp PPTase activity, qHTS | Potency, µM, hits mostly inhibitors | 310,000 tested, 3.5% active;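 also: the enzyme is Sfp with the accession as filed and its product quenches rhodamine fluorescence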
#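 Buffer: 50 mM Hepes-Na pH 7.6, 10 mM MgCl2, 0.01% Nonidet P-40, 0.01% BSA. Enzyme 15 nM, pre-exposed to compound 15 min; substrates then added and fluorescence change tracked over 30 min.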
# ClpP mod: qHTS Assay for Activators of ClpP. ATP-dependent Clp protease proteolytic subunit (Bacillus subtilis (strain 168)), P80244. purified B. subtilis ClpP, FRET peptide cleavage, 20 min. Potency, µM (series often up to 57.5 µM). 340,000 tested, 1.9% active; active = well fitted falling curve with a large enough effect; inconclusive = small, poorly fitted or top-dose-only effect; inactive = no such curve, though single readings can be large or run the other way; also: the source files actives as falling curves though it sought activators and does not explain the sign; nearly all actives have a fitted effect of over 65% in size
#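 FRET quenching reversal measured ClpP activation: 10 microg/mL B. subtilis ClpP at pH 8 with the FRET-FV decapeptide, read at 430 nm after 320 nm excitation. The 20-min minus 0-min signal was scaled between DMSO/no-enzyme wells and ADEP (5.8 microM final).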
# uPA surface inh: blocks generation of uPA at the cell surface; cell surface uPA generation assay, qHTS; Potency, µM (series often up to 38.3 µM), most hits filed as inhibitors; 330,000 tested, 0.31% active; AID 540303; active = well fitted inhibition curve with a large enough effect; inconclusive = small, poorly fitted or top-dose-only effect; inactive = no such curve, though single readings can be large or run the other way; tested in mouse RAW 264.7 cells; also: nearly all actives have a fitted effect of over 55% in size
# TCR activator: activators of T cell receptors; Potency, µM (doses to about 9.22 µM), usual class: activators; primary human leukocytes, anti-CD3, IL-2 HTRF, 48 h; AID 504894; 330,000 tested, under 10 active
#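 Compounds are tested in HTS on primary human leukocytes co-incubated with a-CD3 beads for 48 hr. IL-2 output is measured by time-resolved FRET.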
# A number is an active result; i = inactive; ? = inconclusive; nt = no result shown. Unless noted, calls follow the shape of the dose curve; as a rule, active = well fitted curve in the direction sought with a large enough effect; inconclusive = small, poorly fitted or top-dose-only effect, or another doubt; inactive = no such curve, though single readings can be large; an effect the other way counts as inactive or inconclusive.
SMILES,Sfp PPTase inh,ClpP mod,uPA surface inh,TCR activator
Cc1ccc(N2NC(C)(c3cccs3)NC2=S)cc1 (configuration not stated),71µM,i,i,i
N#Cc1cc(N)ccc1Sc1ccc(Cl)cc1,i,28µM,i,i
CCCN(C(=O)c1cc2c(s1)-c1ccccc1OC2)c1ccccc1F,nt,i,nt,nt
CCCCOC(=O)Sc1nc2ccccc2o1,40µM,i,i,i
CCN1CCN(CC(=O)c2ccc(C)cc2)CC1,79µM,i,i,i
c1ccc(OCCNc2nc(NCC3CC3)nc3cc(-c4ccccc4)sc23)cc1,nt,25.1µM,nt,nt
COc1ccc(Cl)cc1NC(=O)c1noc2c1CCc1ccccc1-2,nt,i,nt,nt
Cc1nc(N2CCN(S(=O)(=O)c3ccccc3C#N)CC2)c2c(-c3cccs3)csc2n1,i,i,i,i
O=C(OCC(=O)N(CCc1ccccc1)Cc1ccccc1)c1ccc(F)c(S(=O)(=O)N2CCOCC2)c1,nt,i,i,i
CCOc1ccc(-c2nnc(SCC(=O)NCc3ccccc3)nc2-c2ccc(OCC)c(OC)c2)cc1OC,nt,i,nt,nt
C=CCn1c(SCC(=O)N2CCc3ccccc3C2)nc2sc(CC)cc2c1=O,i,20µM,i,i
CC(C)=CCC[C@H](C)C[C@@H]1CC2=C(C(=O)OC(C)(C)O2)[C@@H](c2ccc(F)cc2)O1,nt,i,nt,nt
COc1ccc(CCNC(=O)c2ccc3c(c2)nc2n3CCOC2)cc1OC,nt,i,nt,nt
Cc1oc(C(=O)O)cc1COc1ccc2c3c(c(=O)oc2c1)CCC3,i,28.2µM,i,i
Cc1cc(Cl)ccc1NC(=O)CCn1nc(C)c2c(C)n(-c3ccccc3)nc2c1=O,nt,i,nt,nt
O=C(CSc1ncn[nH]1)Nc1ccccc1C(=O)O,i,i,i,i
CC1CCN(S(=O)(=O)c2cccc(C(=O)Nc3ccccc3)c2)CC1,i,i,nt,i
CCOC(=O)c1cnn(-c2ccc(C(=O)Nc3ccc(C(C)=O)cc3)cc2)c1N,nt,i,nt,nt
Cc1ccc(O)c(C(CC(=O)NCC2(c3ccccc3)CCCC2)c2ccccc2)c1 (configuration not stated),nt,i,nt,nt
CCC1OC(=O)C[C@H](O)C(C)[C@@H](O[C@@H]2OC(C)C(O)C(N(C)C)C2O)C(CCN2CC(C)CC(C)C2)CC(C)C(=O)/C=C/C(C)=C\[C@@H]1COC1OC(C)C(O)C(OC)C1OC (some centres not stated),i,nt,nt,nt
O=C(N/N=C(\c1ccccc1)c1ccccn1)c1ccccc1Cl,i,8.9µM,i,nt
Cc1onc(-c2ccccc2Cl)c1C(=O)O/N=C(\N)c1ccc([N+](=O)[O-])o1,i,i,4.5µM,i
CCSc1ncc(Cl)c(C(=O)Nc2sc3c(c2C(=O)OC)CCCC3)n1,nt,i,nt,nt
C/C(CCC(C)C)=N\Nc1cc(C)c2ccccc2n1,28µM,i,i,nt
CCc1sc(N)nc1-c1ccccc1,79.4µM,i,i,i
SMILES,Sfp PPTase inh,ClpP mod,uPA surface inh,TCR activator
CCN(CC)c1ccc(C(=S)NCc2ccccc2)cc1,10µM,i,i,i
CC(=O)OCC(NC(=O)C(CCCCNC(=O)OCc1ccccc1)NC(=O)OC(C)(C)C)C1OC(n2ccc(=O)[nH]c2=O)C(OC(C)=O)C1OC(C)=O (configuration not stated),i,nt,nt,nt
Oc1ccc(Cl)cc1-c1cc(-c2ccco2)[nH]n1,50µM,?,i,i
Nc1ncnc2c1nc(Cl)n2[C@@H]1O[C@H](CO)[C@@H](O)[C@@H]1O,nt,i,nt,nt
Cc1ccc(S(=O)(=O)Nc2ccc(O)c3ccccc23)c(C)c1,56µM,i,i,i
CS(=O)(=O)Nc1ccccc1C(=O)Nc1cc(Cl)cc(Cl)c1,i,14µM,nt,i
CC(C)(C)Nc1c(-c2ccc(O)cc2)nc2ccc(Cl)cn12,63.1µM,nt,i,i
O=C(COc1cccc(C(F)(F)F)c1)N1CCN(c2ccc(O)cc2)CC1,28µM,nt,i,i
COc1ccc(F)cc1S(=O)(=O)NCc1cc(=O)n(C)c(=O)n1C,i,i,i,i
Cn1cc(P(=S)(N2CCOCC2)N2CCOCC2)cc1P(=O)(N1CCOCC1)N1CCOCC1,50µM,nt,i,i
CC(=O)NCCn1c(SCC(=O)NC2CCCCC2)nc2ccccc2c1=O,i,31.6µM,i,i
Cc1ccc(C)c(NC(=O)Cn2cc(S(=O)(=O)c3ccc(F)cc3)c(=O)c3cc(F)ccc32)c1,nt,i,nt,nt
COc1ccc(NC(=O)[C@@H]2CC=C[C@@H]3CCN(C4CC4)C(=O)[C@@H]32)cc1,nt,i,nt,nt
Cc1cc(C(=O)N/N=C/c2ccccn2)n[nH]1,39.8µM,i,i,i
CCOc1[nH]c(/N=C/c2ccc(OC)cc2)c(C#N)c1C#N,nt,i,nt,nt
Cc1ncc(CO)c(/C=N/NC(=S)Nc2ccc(Cl)c(Cl)c2)c1O,50µM,i,i,i
COc1ccc(Nc2nc(C)cc(C)c2C(N)=O)c(OC)c1,39.8µM,i,i,i
Oc1cccc2c(CC(O)c3c[nH]c4ccccc34)ccnc12 (configuration not stated),nt,i,nt,nt
Cc1cccc(NC(=O)Cc2coc3ccc4ccccc4c23)n1,56µM,i,i,nt
Cc1ccc(C2C(C(N)=S)=C(N)OC3=C2C(=O)CC(C)(C)C3)cc1 (configuration not stated),3.55µM,i,i,i
Nc1nnc(CC(=O)N/N=C/c2ccc(-c3cccc(C(=O)O)c3)o2)s1,40µM,nt,i,i
O=C(NCCc1ccc(Cl)cc1)C1CCN(c2ncccn2)CC1,i,nt,i,i
CCCC(=O)Nc1sc(C)c(C)c1C#N,i,nt,i,i
COc1ccc2oc(C(=O)OCC(=O)NC3CC3)c(C)c2c1,i,i,i,i
Cc1nc(-c2cccc(S(=O)(=O)N3CC(C)OC(C)C3)c2)cs1 (configuration not stated),i,i,i,i
SMILES,Sfp PPTase inh,ClpP mod,uPA surface inh,TCR activator
COCCN(Cc1ccccc1)C(=S)Nc1ccc(OC(F)F)cc1,i,nt,i,i
Cc1ccc(NS(=O)(=O)c2c(C)[nH]c(C)c2C(=O)N2CCCC2)cc1Cl,i,i,i,i
O=c1c2cc(NC(=S)N3CCC(N4CCCCC4)CC3)ccc2nc2n1CCCCC2,79µM,i,i,nt
Cc1ccc2[nH]c(=O)c3cc(C(=O)NCCCN4CCC(C)CC4)sc3c2c1,nt,12.6µM,nt,nt
COc1ccc(C=C(c2ccc(OC)cc2)c2ccc(OC)cc2)cc1,?,32µM,i,i
COc1ccc(-n2c(SCC(=O)Nc3ccccc3OC)nc(O)cc2=O)cc1,i,35µM,i,i
CCCCN(C)C(=O)CCC(=O)Nc1ccc2nc(N3CCOCC3)cc(C)c2c1,i,7.9µM,nt,i
c1ccc2cnccc2c1,nt,i,nt,nt
C=Cc1ccc(Cn2c(C)c(C(=O)NCCC#N)sc2=O)cc1,nt,i,nt,nt
CC(=O)C1=CCC(c2ccccc2)N(Cc2ccccc2)C1 (configuration not stated),nt,i,nt,nt
